Bioassay records (PubChem)
Compounds with a hit are over-represented: about 12% of the library has one in this group of screens.
AmpC detergent: inhibitors of E. coli AmpC beta-lactamase with detergent | P00811 | AmpC hydrolysis of nitrocefin, absorbance 480 nm, 0.01% Triton | Potency, µM (doses to about 114 µM), without a hit: at the highest dose activity change, negative = inhibition, most hits filed as inhibitors | actives 0.041% (n = 370,000) | AID 485294;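 also: potency is read from the fitted curve at half-maximal effect; 0% = no-compound wells and -100% = no-enzyme wells; nearly all actives have a fitted effect of over 25% in size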
Target sequence (P00811 whole entry, looked up): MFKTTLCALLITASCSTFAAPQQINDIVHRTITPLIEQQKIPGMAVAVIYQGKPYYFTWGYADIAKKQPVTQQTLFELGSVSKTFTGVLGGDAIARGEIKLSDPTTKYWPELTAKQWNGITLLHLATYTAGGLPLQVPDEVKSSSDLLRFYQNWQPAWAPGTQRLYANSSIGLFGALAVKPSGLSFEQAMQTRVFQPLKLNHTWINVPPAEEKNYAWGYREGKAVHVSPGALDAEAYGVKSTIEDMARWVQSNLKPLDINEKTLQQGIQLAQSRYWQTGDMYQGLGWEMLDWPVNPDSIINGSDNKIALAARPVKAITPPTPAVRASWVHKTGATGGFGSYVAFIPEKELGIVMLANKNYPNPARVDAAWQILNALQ
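20 mM phosphate pH 7.0 + 0.01% (detergent screen) or 0.0001% Triton X-100; 5.3 nM AmpC reagent; cpd preinc 15 min RT; nitrocefin (800 uM stock) to start; A480 q20 s × 4 min; Activity was normalised to no-enzyme and no-compound control wells.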
Pf growth 96h: P. falciparum growth inhibition at 96 hours. P. falciparum luciferase reporter growth, 96 h. Potency, µM (highest dose often 28.7 µM), for the others: top-dose activity change, negative = inhibition, most hits filed as inhibitors. actives 6.9% (n = 320,000); also: potency is read from the fitted curve at half-maximal effect; % is scaled to controls: 0 for no effect and ±100 for the full control effect
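Erythrocytes infected with luciferase-expressing P. falciparum were dispensed at 2% hematocrit and 0.05% parasitemia (final), then incubated with compounds 96 hours at 37 C in 5% CO2. Luminescence after detection reagent addition reported growth.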
AmpC inh no detg: AmpC beta-lactamase inhibition without detergent; AmpC nitrocefin hydrolysis, absorbance 480 nm, 0.0001% Triton; actives 0.52% (n = 330,000); AID 485341; Potency, µM (doses to about 57.1 µM), for the others: at the top dose activity change, negative = inhibition, usual class: inhibitors; P00811;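 also: potency is read from the fitted curve at half-maximal effect; plate controls were no compound for no effect and no enzyme for full effect; nearly all actives have a fitted effect of over 20% in size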
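20 mM phosphate pH 7.0 + 0.01% (detergent screen) or 0.0001% Triton X-100; 5.3 nM AmpC reagent; cpd preinc 15 min RT; nitrocefin (800 uM stock) to start; A480 q20 s × 4 min; Activity was normalised to no-enzyme and no-compound control wells.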
Pf growth 48h: P. falciparum growth inhibition at 48 hours (one generation); Potency, µM (series often up to 28.7 µM), inactives show at the top dose activity change, negative = inhibition, most hits filed as inhibitors; P. falciparum luciferase growth in erythrocytes, 48 h; actives 5.9% (n = 310,000); AID 504832; also: potency is read from the fitted curve at half-maximal effect; % is scaled to controls: 0 for no effect and ±100 for the full control effect
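Here the parasites carry a stable luciferase gene and grow inside erythrocytes in Albumax-based RPMI medium with compound for one erythrocytic cycle. Activity is scored as loss of luminescent signal.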
SARS PLpro yeast-1: SARS-CoV PLP inhibition in yeast. actives 0.19% (n = 330,000). AID 485353. Potency, µM (doses to about 32.9 µM), inactives show top-dose activity, positive = growth rescue, hits mostly activators. S. cerevisiae expressing SARS-CoV PLpro, growth rescue; calls by dose curve; also: potency is read from the fitted curve at half-maximal effect; 0% is about no effect; nearly all actives have a fitted effect of over 55% in size
Sm TGR inh: blocks Schistosoma mansoni thioredoxin glutathione reductase. purified TGR, DTNB reduction, TNB absorbance 405 nm. Potency, µM (highest dose often 114 µM), without a hit: top-dose activity change, negative = inhibition, actives largely listed as inhibitors. actives 3% (n = 360,000); also: potency is read from the fitted curve at half-maximal effect; % is scaled to controls: 0 for no effect and ±100 for the full control effect; nearly all actives have a fitted effect of over 60% in size
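TGR 20 nM + NADPH 100 uM (dispensed conc.), cpd preinc 15 min RT; start with NADPH (500 uM addition) then DTNB (15 mM addition). Kinetic TNB absorbance, 405 nm filter. Four-parameter Hill fit across titration.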
SARS PLpro yeast-2: Validates SARS-CoV PLpro inhibitor hits in yeast; AID 652038; calls only; actives 19% (n = 1,000); yeast expressing SARS-CoV PLpro, growth phenotype rescue; shares compounds with SARS PLpro yeast-1; call rule not given here
* = called active by the depositor; i = inactive; ? = inconclusive; nt = not tested or not shown; + = active, no number. Unless noted, calls follow the shape of the dose curve; as a rule, active = well fitted curve in the direction sought with a large enough effect; inconclusive = small, poorly fitted or top-dose-only effect, or another doubt; inactive = no such curve, though single readings can be large; an effect the other way counts as inactive or inconclusive.

SMILES | AmpC detergent | Pf growth 96h | AmpC inh no detg | Pf growth 48h | SARS PLpro yeast-1 | Sm TGR inh | SARS PLpro yeast-2
CCCCN1CC(=O)N2[C@H]3c4ccc(OC)cc4OC[C@@H]3[C@H](c3ccccc3)[C@]2(C)C1=O | 3% | 7.4µM* | 97% | 2.1µM* | ? | 1% | i
CCN(CC)S(=O)(=O)c1cccc(NC(=O)/C=C/c2cccc([N+](=O)[O-])c2)c1 | -2% | -15% | -28% | 21% | 20µM* | 3% | ?
CCOc1ccccc1CNC(=O)CCc1c(C)nn(-c2ccc(N3CCCC3)nn2)c1C | -7% | nt | nt | nt | nt | -1% | nt
O=C(Nc1ccc2c(c1)OCCO2)C1CCN(C(=O)c2ccccc2)CC1 | 1% | ? | -2% | 43% | -4% | 15% | nt
Cc1ccc(S(=O)(=O)Nc2ccc(O)c3ncccc23)cc1 | 1% | 0% | -32% | ? | ? | -4% | +
CCCC(=O)n1nc(-c2ccco2)nc1NCc1ccccc1Cl | 14% | nt | nt | nt | nt | 6% | nt
COc1ccc(NC(=O)CSc2nnc(N)s2)cc1S(=O)(=O)N1CCCCC1 | nt | nt | -19% | nt | -3% | nt | nt
Cc1occc1C(=O)Nc1cc(C(C)(C)C)on1 | -7% | nt | -19% | 50% | -5% | -11% | nt
CCc1ccc(NC(=O)C(C)OC(=O)C2CCN(c3ccc(C(F)(F)F)cn3)CC2)cc1 (centres undefined) | -14% | -5% | -1% | ? | -5% | -2% | nt
CNC(=O)C1CCC(Cn2c(=O)c3sccc3n(CC(=O)Nc3cc(F)ccc3F)c2=O)CC1 (centres undefined) | 7% | nt | nt | nt | nt | 0% | nt
c1cc2c(cc1[C@H]1OC[C@H]3[C@@H]1CO[C@H]3c1ccc3c(c1)OCO3)OCO2 | nt | nt | -21% | nt | ? | nt | i
CCN(CC)c1ccc(CNc2nc3ccccc3n2CC)cc1 | 7% | 3% | 12% | 22% | -1% | 6% | nt
Cc1ccc(-c2nnc(Nc3ccc(OCC(N)=O)cc3)c3ccccc23)cc1S(=O)(=O)N(C)C | 9% | nt | nt | nt | nt | -2% | nt
O=C(Cn1cnc([N+](=O)[O-])n1)N/N=C/c1cccc2ccccc12 | 3% | ? | -13% | 40% | ? | -5% | i
O=C(Nc1nc(-c2ccccn2)cs1)C1COc2ccccc2O1 (centres undefined) | 2% | 0.37µM* | -12% | 8.3µM* | ? | 18% | +
Cc1ccc(C)c(NC(=O)CSc2nnc(CCNC(=O)OC(C)(C)C)o2)c1 | ? | -11% | 4% | nt | 12% | -13% | nt
CN1C(=O)c2ccc(NC(=O)c3ccc(N4CCCCC4)c([N+](=O)[O-])c3)cc2C1=O | 2% | -9% | -23% | 10% | 14µM* | -1% | i
COc1ccc(C)cc1NC(=O)c1cc2ccccc2cc1OCC(=O)NCc1ccco1 | 9% | ? | -15% | nt | 3.5µM* | -3% | +
Cc1ccc(S(=O)(=O)N2CC(O)CC2C(=O)OCc2nc3sc(C)c(C)c3c(=O)[nH]2)cc1 (centres undefined) | -5% | 13µM* | 10% | 12µM* | ? | -19% | i
CCCCn1c(NC(=O)c2ccco2)c(S(=O)(=O)c2ccc(C)cc2)c2nc3ccccc3nc21 | -13% | ? | -36% | ? | -1% | ? | nt
COc1ccc(CCNC(=O)Cn2nc([N+](=O)[O-])c(Br)c2C)cc1OC | 7% | ? | -7% | -27% | ? | 3% | i
O=C(N/N=C/c1c(O)n(CCc2ccc(F)cc2)c(=O)[nH]c1=O)c1ccncc1 | -5% | ? | -44% | 5% | 19% | ? | nt
CCOC(=O)c1ccc(-n2c(O)c(/C=N/NC(=O)C3COc4ccccc4O3)c3ccccc3c2=O)cc1 (centres undefined) | -6% | -19% | -33% | 10% | 4.5µM* | -1% | i
COc1ccc(C(=O)NC(=S)NNC(=O)c2cnccn2)cc1OC | -1% | ? | -25% | -15% | 4µM* | -15% | ?
O=C(N/N=C/c1ccc(-n2ccnc2)cc1)c1cccs1 | 6% | 47% | -34% | 44% | ? | 1% | i
SMILES | AmpC detergent | Pf growth 96h | AmpC inh no detg | Pf growth 48h | SARS PLpro yeast-1 | Sm TGR inh | SARS PLpro yeast-2
COc1ccc(/C=N\NC(=O)c2ccccc2Br)cc1COc1c(F)c(F)cc(F)c1F | -13% | 11% | -36% | 35% | -5% | -21% | nt
CC1CCCC(C)N1/N=C/c1ccc(C#N)cc1 (centres undefined) | 2% | 118% | -22% | 3% | 3% | 14% | nt
COC(=O)c1ccc(NC(=O)CCNS(=O)(=O)c2cccc3nsnc23)cc1 | 0% | nt | nt | nt | nt | -5% | nt
O=C(CSc1nc2ccccc2c(=O)n1CCCN1CCOCC1)Nc1ccccc1OC(F)F | nt | nt | 191% | nt | 2.8µM* | nt | i
COc1ccc(N(C(C)C(=O)NN=C2CCCC2)S(C)(=O)=O)cc1 (centres undefined) | 2% | 1.9µM* | -5% | 42% | 11µM* | 7% | i
CC1(C)CC(=O)C=C(N2CCNCC2)C1 | ? | -15% | -11% | 16% | 1% | 0% | nt
O=C(CCN1CCN(C(c2ccccc2)c2ccccc2)CC1)N/N=C/c1ccc(O)cc1O | ? | 5.2µM* | -33% | ? | 4.5µM* | -8% | i
CC(C)(C)c1cc(NC(=O)COC(=O)c2ccc(O)cc2O)n(-c2ccccc2)n1 | ? | ? | -29% | ? | -1% | ? | nt
C[C@@H](NC(=O)C1(c2ccccc2)CCN(C(=O)OC(C)(C)C)CC1)C(=O)N[C@@H](Cc1ccccc1)C(=O)O | ? | ? | 15% | ? | 0% | -2% | nt
CCN(CC)c1ccc(/C=N/NC(=O)Cc2cccs2)c(O)c1 | -7% | ? | -24% | ? | 5µM* | 0% | i
Cc1ccc(C2=NC(C)(C)NC2=O)cc1 | ? | 70% | -9% | nt | ? | 0% | i
Cc1ccc(CNC(=O)/C=C/c2ccc(Br)o2)cc1 | ? | 0% | -57% | 5% | nt | 8.9µM* | i
Cc1cc(/C=C2/NC(=O)N(Cc3ccccc3F)C2=O)c(C)n1C(C)C | -3% | 10µM* | -37% | ? | ? | -33% | i
COc1cccc(CNc2ccc(S(N)(=O)=O)cc2)c1OC | ? | nt | -17% | ? | ? | ? | i
Cc1cccn2c(=O)cc(COc3ccc(NC(=O)COc4ccc(F)cc4)cc3)nc12 | 18% | nt | nt | nt | nt | 5% | nt
COCCNC(=O)Cn1c(=O)c2cccn2c2ccc(F)cc21 | 4% | nt | nt | nt | nt | 3% | nt
CCOc1ccc(OCCC(=O)N(CCCOC)c2c(N)n(Cc3ccccc3)c(=O)[nH]c2=O)cc1 | ? | 0% | 44% | ? | ? | 6% | i
